Measurements published in PubChem BioAssay (Tox21).
Inconclusive results are not listed. Activity calls are given as the source filed them. Unless noted, calls follow the shape of the dose curve; as a rule, active = well fitted curve in the direction sought with a large enough effect in the repeat runs; inconclusive = weak or mixed curves; inactive = no such curve, though single readings can be large; an effect the other way counts as inactive or inconclusive.

What was measured:
[1] = qHTS assay to identify small molecule antagonists of the retinoid acid receptor (RAR) signaling pathway - cell viability counter screen (AID 1159551); also: nearly all actives have a fitted effect of over 35% in size
Summary of the method: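 Retinol-stimulated (1 uM final) C3RL4 cells, compound 6 h, 37 C; readout CellTiter-Glo luminescence (ATP) after 30 min RT incubation.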

[2] = qHTS assay to identify small molecule antagonists of the retinoic acid receptor (RAR) signaling pathway (AID 1159552; also: nearly all actives have a fitted effect of over 50% in size)
Summary of the method: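 Readout: luciferase luminescence, 30 min post-reagent at RT. Setup: C3RL4 RARE reporter cells, compounds plus retinol 1 uM final, 6 hr incubation at 37 C and 5% CO2.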

[3] = qHTS assay to identify small molecule agonists of the retinoic acid receptor (RAR) signaling pathway (AID 1159553)
Summary of the method: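 Reporter readout comes from luciferase under RARE control in C3RL4 cells; compound exposure lasts 6 hr at 37 C in 5% CO2, and luminescence is recorded following a 30 min room-temperature incubation with reagent.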

[4] = qHTS assay to identify small molecule antagonists of the estrogen related receptor (ERR) signaling pathway from Tox21 library - cell viability counter screen (AID 1224834); also: nearly all actives have a fitted effect of over 30% in size
Summary of the method: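 After 17.5 h of compound exposure at 37 C, ERR cells are incubated with CellTiter-Fluor for 30 min and fluorescence intensity serves as the viability measure.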

[5] = target: Luciferin 4-monooxygenase (Photinus pyralis) (UniProt P08659); assay: qHTS assay to identify small molecule inhibitors of firefly luciferase (AID 1224835); also: nearly all actives have a fitted effect of over 25% in size
Chain of Luciferin 4-monooxygenase (Photinus pyralis) (P08659 whole entry, looked up): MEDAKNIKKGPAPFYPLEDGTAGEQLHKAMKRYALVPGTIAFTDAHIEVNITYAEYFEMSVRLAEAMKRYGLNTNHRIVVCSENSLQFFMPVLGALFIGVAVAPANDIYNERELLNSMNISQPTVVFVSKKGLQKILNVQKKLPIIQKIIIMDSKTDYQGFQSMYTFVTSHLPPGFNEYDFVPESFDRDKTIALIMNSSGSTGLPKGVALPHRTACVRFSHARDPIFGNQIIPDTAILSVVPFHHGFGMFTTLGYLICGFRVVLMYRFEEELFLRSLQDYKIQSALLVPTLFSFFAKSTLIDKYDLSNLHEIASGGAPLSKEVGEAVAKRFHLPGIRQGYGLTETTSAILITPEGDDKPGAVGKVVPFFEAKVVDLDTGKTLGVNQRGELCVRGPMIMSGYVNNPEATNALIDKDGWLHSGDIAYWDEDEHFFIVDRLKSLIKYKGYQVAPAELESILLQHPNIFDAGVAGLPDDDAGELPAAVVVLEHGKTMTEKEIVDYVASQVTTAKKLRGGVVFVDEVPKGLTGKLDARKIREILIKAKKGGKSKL
Summary of the method: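 Biochemical qHTS: compounds run as interplate titrations against purified firefly enzyme, with D-luciferin and ATP each at its KM concentration. Light output recorded by CCD imaging.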

[6] = qHTS assay to identify small molecule agonists of the constitutive androstane receptor (CAR) signaling pathway - cell viability counter screen (AID 1224836); also: nearly all actives have a fitted effect of over 45% in size
Summary of the method: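 Compound titrations (15 concentrations) went onto HepG2-CYP2B6-hCAR cells 4 h after seeding, alongside PK11195 at a final 0.75 uM; a 23 h, 37 C/5% CO2 incubation preceded CellTiter-Fluor viability measurement.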

[7] = qHTS assay to identify small molecule antagonists of the constitutive androstane receptor (CAR) signaling pathway - cell viability counter screen (AID 1224837); also: nearly all actives have a fitted effect of over 45% in size
Summary of the method: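 Counter screen run in HepG2-CYP2B6-hCAR cells: 4 hr settle, compound titration (15 concentrations) with 50 nM CITCO, 23 hr at 37 C/5% CO2, CellTiter-Fluor fluorescence.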

[8] = target: Nuclear receptor subfamily 1 group I member 3 (Homo sapiens) (UniProt Q14994); assay: qHTS assay to identify small molecule antagonists of the constitutive androstane receptor (CAR) signaling pathway (AID 1224838);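 also: HepG2 cells stably expressing hCAR with CYP2B6 luciferase reporter stimulated by CITCO; nearly all actives have a fitted effect of over 40% in size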
Chain of Nuclear receptor subfamily 1 group I member 3 (Homo sapiens) (Q14994 whole entry, looked up): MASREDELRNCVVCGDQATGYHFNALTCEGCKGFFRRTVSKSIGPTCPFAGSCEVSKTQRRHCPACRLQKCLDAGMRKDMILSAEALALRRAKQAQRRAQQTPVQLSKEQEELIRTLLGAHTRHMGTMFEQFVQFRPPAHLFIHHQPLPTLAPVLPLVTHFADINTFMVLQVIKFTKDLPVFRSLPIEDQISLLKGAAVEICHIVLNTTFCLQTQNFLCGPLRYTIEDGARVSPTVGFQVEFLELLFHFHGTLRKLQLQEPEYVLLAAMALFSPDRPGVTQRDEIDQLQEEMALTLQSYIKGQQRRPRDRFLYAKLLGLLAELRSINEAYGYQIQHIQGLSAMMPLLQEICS
Summary of the method: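 Cell line: HepG2 double-stable for hCAR and CYP2B6-2.2kb reporter. Agonist: CITCO, 50 nM final. Compounds: 15 concentrations, 24 h, 37 C. Detection: ONE-Glo luminescence.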

[9] = target: Nuclear receptor subfamily 1 group I member 3 (Homo sapiens) (UniProt Q14994); assay: qHTS assay to identify small molecule agonists of the constitutive androstane receptor (CAR) signaling pathway (AID 1224839);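 also: HepG2 cells stably carrying human CAR and a CYP2B6 luciferase reporter; nearly all actives have a fitted effect of over 15% in size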
Summary of the method: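 In this screen, CAR-driven CYP2B6 promoter activity is measured by luminescence in HepG2-CYP2B6-hCAR cells after 24 h with test compounds and 0.75 uM PK11195 (final concentration).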

[10] = qHTS assay to identify small molecule antagonists of the estrogen related receptor signaling pathway with the pleiotropic PPARgamma coactivator (PGC) from Tox21 10K library - cell viability counter screen (AID 1224840; active = well fitted cell-killing curve with a large enough effect in the repeat runs, not every such curve was filed as active; also: nearly all actives have a fitted effect of over 40% in size)
Summary of the method: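 Following seeding of 2,000 PGC/ERR cells/well and 6 hours' incubation, test compounds were delivered in DMSO. The plates then sat 17.5 hours at 37 C before a fluorogenic live-cell protease reagent (CellTiter-Fluor) was read after 30 min.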

[11] = target: Thyrotropin receptor (Homo sapiens) (UniProt P16473); assay: qHTS assay to identify small molecule agonists of the thyroid stimulating hormone receptor (TSHR) signaling pathway (AID 1224843; calls by dose curve; also: nearly all actives have a fitted effect of over 45% in size)
Chain of Thyrotropin receptor (Homo sapiens) (P16473 whole entry, looked up): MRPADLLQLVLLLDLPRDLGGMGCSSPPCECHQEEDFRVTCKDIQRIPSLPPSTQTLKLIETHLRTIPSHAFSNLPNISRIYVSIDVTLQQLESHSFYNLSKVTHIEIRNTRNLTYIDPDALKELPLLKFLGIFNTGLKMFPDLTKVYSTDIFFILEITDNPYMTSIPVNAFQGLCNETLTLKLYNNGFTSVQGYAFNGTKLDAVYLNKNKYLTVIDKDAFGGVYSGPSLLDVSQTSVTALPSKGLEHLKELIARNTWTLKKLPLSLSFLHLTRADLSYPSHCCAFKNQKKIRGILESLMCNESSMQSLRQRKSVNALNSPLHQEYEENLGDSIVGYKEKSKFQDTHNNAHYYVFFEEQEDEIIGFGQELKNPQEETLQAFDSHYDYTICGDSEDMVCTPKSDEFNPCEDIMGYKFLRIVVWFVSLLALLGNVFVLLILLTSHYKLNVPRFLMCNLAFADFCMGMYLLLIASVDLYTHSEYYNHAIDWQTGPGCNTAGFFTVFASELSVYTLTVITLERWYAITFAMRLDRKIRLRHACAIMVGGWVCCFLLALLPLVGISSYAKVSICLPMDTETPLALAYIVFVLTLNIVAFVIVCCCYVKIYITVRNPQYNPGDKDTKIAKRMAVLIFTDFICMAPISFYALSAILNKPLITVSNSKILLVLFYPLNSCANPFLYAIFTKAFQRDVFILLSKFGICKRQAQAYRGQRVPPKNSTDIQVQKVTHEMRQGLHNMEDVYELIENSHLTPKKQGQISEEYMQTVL
Summary of the method: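 TSHR-HEK293 cells in agonist mode, 30 min room-temperature step, then cAMP measured by competitive HTRF (cAMP-d2 with anti-cAMP cryptate) after 1 h at room temperature. Tested at 15 concentrations in triplicate.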

[12] = qHTS assay to identify small molecule agonists of the hypoxia (HIF-1) signaling pathway - cell viability counter screen (AID 1224844; calls by dose curve; also: nearly all actives have a fitted effect of over 50% in size)
Summary of the method: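 Cells (HRE-bla ME-180, 2,000 per well) sat 5 hrs at 37C, got compound for 17 hrs, were read for CCF4-AM FRET, and were finally lysed with CellTiter-Glo for a 30 min room-temperature luminescence read.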

[13] = qHTS assay to identify small molecule agonists of H2AX (AID 1224845; active = well fitted activation curve with a large enough effect in the signal ratio in the repeat runs, not every such curve was filed as active; the % refers to the signal ratio)
Summary of the method: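 Wild-type CHO-K1 cells, plated overnight, exposed 3hr at 37C to 15 concentrations (0.76% DMSO final). Lysed, then HTRF anti-pH2AX (S139) cryptate and anti-H2AX-d2 antibodies, 24 hr room temperature; 665/620 nm emission read.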

[14] = qHTS assay to identify small molecule agonists of the hypoxia (HIF-1) signaling pathway (AID 1224846; active = well fitted activation curve with a large enough effect in the signal ratio in the repeat runs, not every such curve was filed as active; the % refers to the signal ratio)
Summary of the method: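 A low-serum medium (0.5% dialyzed FBS) holding 2,000 HRE-bla ME-180 cells per well is preincubated for 5 hrs, dosed with compounds by pintool, and kept a further 17 hrs at 37C, 5% CO2 before CCF4-AM FRET detection of beta-lactamase.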

[15] = qHTS assay to identify small molecule agonists of H2AX - cell viability counter screen (AID 1224847; calls by dose curve; also: top concentration of the series differs between compounds; nearly all actives have a fitted effect of over 30% in size)
Summary of the method: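 Read-out: CellTiter-Glo luminescence, 30 min RT. Cells: wild-type CHO-K1, 1000/well, 10% FBS, plated overnight at 37C. Treatment: 15 concentrations, 3 hr, 37C, 0.76% DMSO.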

[16] = qHTS RealTime-Glo MT Cell Viability Assay in HepG2 cells - 24 hour (AID 1224867); also: nearly all actives have a fitted effect of over 50% in size
Summary of the method: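 Real-time, nonlytic viability: 600 HepG2 cells/well mixed with NanoLuc enzyme plus prosubstrate; 5 h settle, compound (DMSO) added by pintool; luminescence monitored over 40 h at 37 C.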

[17] = qHTS assay to identify small molecule antagonists of the estrogen related receptor signaling pathway with the pleiotropic PPARgamma coactivator (PGC) from Tox21 10K library (AID 1224841; call rule not given here; also: actives are mostly falling curves and most rising ones were filed inactive; nearly all actives have a fitted effect of over 50% in size)
Summary of the method: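 qHTS antagonist format: PGC/ERR cells, 2k/well, compound in DMSO by pin transfer after 6 h attachment, 18 h treatment at 37 C, One-Glo luminescence read at 30 min.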

[18] = qHTS assay to identify small molecule agonists of the estrogen related receptor signaling pathway with the pleiotropic PPARgamma coactivator (PGC) from Tox21 10K library (AID 1224842); also: nearly all actives have a fitted effect of over 15% in size
Summary of the method: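 PGC/ERR reporter cell line, 2,000 cells per well, incubated 6 h at 37 C before 23 nL compound in DMSO was added. After 18 h at 37 C, One-Glo luminescence read following 30 min at room temperature.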

[19] = qHTS assay to identify small molecule antagonists of the estrogen related receptor (ERR) signaling pathway from Tox21 library (AID 1224848); also: nearly all actives have a fitted effect of over 50% in size
Summary of the method: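 ERR reporter cell line (from NTP) seeded 2,000 cells/well, rested 6 h at 37 C/5% CO2, then pin-dosed with compounds in DMSO. After 18 h at 37 C, ONE-Glo added; luminescence read after 30 min at room temperature.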

[20] = qHTS assay to identify small molecule agonists of the estrogen related receptor (ERR) signaling pathway from Tox21 library (AID 1224849; calls by dose curve; also: nearly all actives have a fitted effect of over 15% in size); conditions: ERR reporter cell line, ONE-Glo luciferase, 18 h; at 92.4 µM (top of the series) unless noted
Summary of the method: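 Screening used an NTP-provided ERR luciferase cell line. Compounds in DMSO were added 6 h after seeding and left 18 h at 37 C before a 30 min ONE-Glo step and luminescence reading.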
% is scaled to controls: 0 for no effect and ±100 for the full control effect.

Clc1cc(Cl)c(Cl)c(Cl)c1Cl
inactive: outcome [1] | outcome [2] | Potency [3] | outcome [4] | Potency [5] | outcome [6] | outcome [7] | outcome [8] | Potency [9] | outcome [10] | Potency [11] | outcome [12] | outcome [13] | outcome [14] | outcome [15] | outcome [16]

N[C@H]1C(O)O[C@H](CO)[C@@H](O)[C@@H]1O (stereo partly drawn)
inactive: outcome [1] | outcome [2] | Potency [3] | outcome [4] | Potency [5] | outcome [6] | outcome [7] | outcome [8] | Potency [9] | outcome [10] | Potency [17] | Potency [18] | Potency [11] | outcome [12] | outcome [13] | outcome [14] | outcome [15] | outcome [19] | activity change, positive = activation [20] 3.25% [at 42.5 µM] | outcome [16]

CCc1ncc(C)[nH]1
inactive: outcome [1] | outcome [2] | Potency [3] | outcome [4] | Potency [5] | outcome [6] | outcome [7] | outcome [8] | Potency [9] | outcome [10] | Potency [11] | outcome [12] | outcome [13] | outcome [14] | outcome [15] | outcome [16]

O=C(O)Cc1c(Cl)ccc(Cl)c1Cl
inactive: outcome [1] | outcome [2] | Potency [3] | outcome [4] | Potency [5] | outcome [6] | outcome [7] | outcome [8] | Potency [9] | outcome [10] | Potency [17] | Potency [18] | Potency [11] | outcome [12] | outcome [14] | outcome [15] | outcome [19] | activity change, positive = activation [20] 6.33% | outcome [16]

CC1(C)CC(N)CC(C)(C)N1
inactive: outcome [1] | outcome [2] | Potency [3] | outcome [4] | Potency [5] | outcome [6] | outcome [7] | outcome [8] | Potency [9] | outcome [10] | Potency [17] | Potency [18] | Potency [11] | outcome [12] | outcome [13] | outcome [15] | outcome [19] | activity change, positive = activation [20] 4.2% | outcome [16]

C=CCCCCCCCCCCCCCC
inactive: activity change, negative = cytotoxicity [1] 0.725% [at 19 µM] | activity, negative = inhibition [2] -7.34% [at 19 µM] | Potency [3] | viability change, negative = cytotoxic [4] 3.18% [at 19 µM] | activity change, negative = inhibition [5] 0.285% [at 23.6 µM] | viability change, negative = cytotoxic [6] 7.15% [at 19 µM] | activity change, negative = cytotoxicity [7] -0.461% [at 19 µM] | activity, negative = inhibition [8] 6.03% [at 19 µM] | activation [9] -0.195% [at 19 µM] | viability change, negative = cytotoxic [10] 2.94% [at 19 µM] | activation [18] -5.23% [at 19 µM] | activation [11] 2.45% [at 19 µM] | activity change, negative = cytotoxicity [12] -3.81% [at 15.8 µM] | activation (H2AX phosphorylation) [13] -0.234% [at 31.6 µM] | activation [14] -0.445% [at 15.8 µM] | activity change, negative = cytotoxicity [15] 0.186% [at 31.6 µM] | activity, negative = inhibition [19] 3.1% [at 19 µM] | activity change, positive = activation [20] 1.6% [at 19 µM] | activity change, negative = cytotoxicity [16] 0.31% [at 15.8 µM]

O=C1CCCc2c(O)cccc21
inactive: outcome [1] | outcome [2] | Potency [3] | outcome [4] | Potency [5] | outcome [6] | outcome [7] | outcome [8] | Potency [9] | outcome [10] | Potency [18] | outcome [13] | outcome [15] | outcome [19] | activity change, positive = activation [20] 0.0223% [at 42.5 µM] | outcome [16]

Nc1cc(S(=O)(=O)O)ccc1O
inactive: outcome [1] | outcome [2] | Potency [3] | outcome [4] | Potency [5] | outcome [6] | outcome [7] | outcome [8] | Potency [9] | outcome [10] | Potency [17] | Potency [18] | outcome [12] | outcome [14] | outcome [15] | outcome [19] | activity change, positive = activation [20] 6.11% | outcome [16]
